Experimental data: PubChem BioAssay AID1347145 (National Center for Advancing Translational Sciences (NCATS), 2019)
Records with an inconclusive call do not appear. Calls of active or inactive are those of the source. Calls come from the whole dose curve; as a rule, active = well fitted inhibition curve with a large enough effect; inconclusive = small, poorly fitted or top-dose-only effect; inactive = no such curve, though single readings can be large or run the other way.

These molecules were tested against N-terminal Xaa-Pro-Lys N-methyltransferase 1 (Homo sapiens) (UniProt Q9BV86) (assay: qHTS Assay for Inhibitors of N-terminal methyltransferase 1 (NTMT1): MTaseGlo Assay Confirmatory Screen, Round 1). Conditions: Recombinant NTMT1, MTase-Glo SAH luminescence; series mostly up to 57.1 µM; activity change, negative = inhibition: at the top concentration.
Excerpt: Assay Submitter (PI): Rong Huang Ph.D, Purdue University, West Lafayette, IN 47907 The N-terminal methytransferase 1 is the first methyltransferase that methylates protein alpha-N-amines and plays an important role in regulating cell mitosis, chromatin interactions and DNA repair. It is observed to be over-expressed in various cancer patient tissues like malignant melanoma and colorectal cancer tissues. Knockdown of NTMT1 in cancer cells causes cell mitotic defects and enhances sensitivity to DNA damaging chemotherapeutics. […] These critical cellular processes in which NTMT1 is implicated, coupled with emerging links to cellular dysfunction, strengthen the inference that NTMT1 is a compelling novel anticancer target. Progress have been made in understanding the molecular properties of NTMT1 and the biological consequences of protein alpha-N-terminal methylation, but there are no specific small molecule probes available for NTMT1 to fully characterize its MTase activity. To address this unmet need, a panel of assay is created and established to enable quantitative high-throughput screening (qHTS) for novel, potent, and selective small molecule NTMT1 inhibitors. Two orthogonal qHTS that use different reagents (ThioGlo vs. MTaseGlo) are developed for primary robotic screening against the NCATS chemical library of more than 400,000 small molecules. Identified inhibitors are reacquired, validated, and further characterized. MTaseGlo Assay is a luminescence screen that measure the activity of methyltransferases based on the reaction product S-adenosyl homocysteine (SAH). The substrate SAM is converted to SAH upon enzyme activation. MTase-Glo reagent and detection solution convert SAH to ATP and measure the light from the luciferase reaction. […] Early Translation Branch (ETB) National Center for Advancing Translational Sciences (NCATS) National Institute of Health (NIH)
Materials: NTMT1 enzyme, substrate SPKRIA, control peptide RCC1-6 is provided by the Huang laboratory. MTaseGlo Assay: In brief, 3 µL of enzyme mixture (final concentrations of 125 nM and 100 µM for NTMT1 and SAM, respectively) into all wells of a 1,536-well solid-bottom white plate (Greiner Bio One, Monroe, NC). 23 nL of DMSO or Ac-RCC1-10 (final concentration range 234 nM to 143 microM) was transferred via Wako Pin-tool (Wako Automation, Richmond, VA) and incubated (RT) for ~15 minutes. Next, 1 µL of substrate (final concentration 1 µM) or buffer was dispensed, and the reaction proceeded for 30 minutes (RT, protected from light) followed by a 1 microL addition of [5X] MTase-Glo Reagent(R). Samples were incubated (RT, protected from light) for 30 minutes to allow for SAH to be converted to ADP, followed by a 5 microL addition of [1X] MTase-Glo Detection Solution(R) to allow for ADP to be converted to ATP, which was then detected with a luciferase reaction. Samples were centrifuged for 15 seconds at 1,000 RPM's, followed by a RT incubation for 30 minutes. Plates were then read using Luminescence optics on a ViewLux detector. Data were normalized to no-enzyme (0% activity) and no-inhibitor (DMSO; 100%) controls, and the resulting percent inhibition data were fitted to a 4-parameter Hill equation using Graphpad Prism.
Potency is the fitted concentration of half-maximal effect.

Sequence of N-terminal Xaa-Pro-Lys N-methyltransferase 1 (Homo sapiens) (Q9BV86 whole entry, looked up): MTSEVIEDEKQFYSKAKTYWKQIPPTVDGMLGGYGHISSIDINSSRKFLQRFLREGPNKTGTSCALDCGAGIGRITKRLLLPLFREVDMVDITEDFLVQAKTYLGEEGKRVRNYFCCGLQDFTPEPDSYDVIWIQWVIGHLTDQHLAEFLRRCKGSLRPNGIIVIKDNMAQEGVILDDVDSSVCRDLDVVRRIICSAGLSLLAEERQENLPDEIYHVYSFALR

Compound | activity change, negative = inhibition | Potency
Cc1ccccc1CNc1ncnc2c1ncn2[C@@H]1O[C@H](CO)[C@@H](O)[C@H]1O | 14.4% (inactive) | –
OC[C@H]1O[C@@H](n2cnc3c(NCc4ccccc4)ncnc32)[C@H](O)[C@@H]1O | -6.1% (inactive) | –
COc1cc2nc(N3CCCN(C)CC3)nc(NC3CCCCC3)c2cc1OC | 41.1% (inactive) | –
C/C(=C\CNc1ncnc2c1ncn2[C@@H]1O[C@H](CO)[C@@H](O)[C@H]1O)CO | 35.2% (inactive) | –
Nc1nc(=S)c2ncn([C@H]3O[C@@H](CO)[C@@H](O)[C@@H]3O)c2[nH]1 | 4.07% [at 27.6 µM] (inactive) | –
Nc1ncnc2c1ncn2[C@@H]1O[C@H](CO)C[C@@H]1O | -8.62% (inactive) | –
Nc1ncnc2c1ncn2[C@@H]1O[C@H](CO)[C@@H](O)[C@H]1O | 43.9% (inactive) | –
COc1cc2nc(N3CCN(C(C)=O)CC3)nc(NC3CC3)c2cc1OC | 2.41% (inactive) | –
COc1cc2nc(N3CCN(C)CC3)nc(NC3CCN(Cc4ccccc4)CC3)c2cc1OC | -7.39% (inactive) | –
COc1cc2nc(N3CCCCC3)nc(NC3CCN(C)CC3)c2cc1OC | -16.8% (inactive) | –
COc1cc2c(NC3CCN(C(C)C)CC3)nc(N3CCCN(C)CC3)nc2cc1OCCOCCN1CCCC1 | -17.6% (inactive) | –
COc1cc2nc(N3CCN(C)CC3)nc(N3CCN(C(C)=O)CC3)c2cc1OC | 5.41% (inactive) | –
COc1cc2c(NC3CCN(C)CC3)nc(N3CCCN(C)CC3)nc2cc1OCCCCCN(C)C | -10.4% (inactive) | –
Nc1ncnc2c1[nH]c(=O)n2C1CC(O)C(CO)O1 (stereo not given) | 3.61% (inactive) | –
COC1C(O)C(CO)OC1n1cnc2c(NC3CCCCC3)ncnc21 (stereo not given) | -3.48% (inactive) | –
COc1cc2c(NC3CCN(C)CC3)nc(N3CCCN(C)CC3)nc2cc1OCCOCCN1CCCC1 | -15% (inactive) | –
OC[C@H]1O[C@H](n2cnc3c(NC4CCCC4)nc(Cl)nc32)[C@@H](O)[C@@H]1O | 3.4% (inactive) | –
CCCCC#Cc1nc(NC)c2ncn([C@@H]3O[C@@H](CO)[C@H](O)[C@H]3O)c2n1 | 5.36% (inactive) | –
COc1cc2nc(N3CCCN(C)CC3)nc(NC(C)C)c2cc1OC | -0.0463% (inactive) | –
Nc1ncnc2c1ncn2[C@H]1O[C@@H](CO)[C@@H](O)[C@H]1N | 2.75% (inactive) | –

Compound | activity change, negative = inhibition | Potency
Nc1ncnc2c1ncn2[C@H]1O[C@@H](CNS(=O)(=O)NC(=O)c2cccc(-c3noc(-c4ccccc4F)n3)c2)[C@H](O)[C@@H]1O | – | 1.93 µM (active)
COc1cc2c(NC3CCN(C)CC3)nc(N3CCCN(C)CC3)nc2cc1OCCCCN | – | 15.3 µM (active)
Nc1ncnc2c1nc(Br)n2C1CC(O)C(CO)O1 (stereo not given) | -4.15% (inactive) | –
COc1cc2nc(N3CCN(C)CC3)nc(NC3CC3)c2cc1OC | -1.02% (inactive) | –
CCNC(=O)[C@H]1O[C@H](n2cnc3c(N)nc(NCCc4ccc(CCC(=O)O)cc4)nc32)[C@@H](O)[C@@H]1O | -19% (inactive) | –
COc1cc2nc(N3CCCN(C)CC3)nc(NC3CC3)c2cc1OC | 0.118% (inactive) | –
Nc1ncnc2c1ncn2[C@H]1O[C@@H](CSCC[C@@H](N)C(=O)O)[C@H](O)[C@@H]1O | 481% (inactive) | –
CCCc1cc(C)[nH]c(=O)c1CNC(=O)c1cc(-c2ccc(N3CCN(C(C)C)CC3)nc2)cc2c1cnn2C(C)C | 0.416% (inactive) | –
COc1cc2c(NC3CCN(C)CC3)nc(N3CCN(C)CC3)nc2cc1OCCCN(C)C | -19.5% (inactive) | –
COc1cc2nc(N3CC[C@H](N(C)C)C3)nc(NC3CC3)c2cc1OC | 3.23% (inactive) | –
CNc1ncnc2c1ncn2[C@@H]1O[C@H](CO)C(O)[C@H]1O (stereo not given in full) | 215% (inactive) | –
CNC(=O)c1cnn(-c2nc(N)c3ncn([C@@H]4O[C@H](CO)[C@@H](O)[C@H]4O)c3n2)c1 | 5.01% (inactive) | –
Nc1nc2c([nH]c(=O)n2[C@@H]2O[C@H](CO)[C@@H](O)[C@H]2O)c(=O)[nH]1 | -0.0532% [at 6.33 µM] (inactive) | –
COc1cc2c(NC3CCN(C(C)C)CC3)nc(N3CCC(F)(F)CC3)nc2cc1OCCCN1CCCCC1 | -14.1% (inactive) | –
OC[C@H]1O[C@@H](n2cnc3c(N[C@H]4C[C@H]5CC[C@@H]4C5)ncnc32)[C@H](O)[C@@H]1O | 5.14% (inactive) | –
COc1cc2c(NC3CCN(C)CC3)nc(N3CCCN(C)CC3)nc2cc1OCCCN(C)C | -15.2% (inactive) | –
CSc1nc(N)c2ncn([C@@H]3O[C@H](COP(=O)(O)OP(=O)(O)OP(=O)(O)O)[C@@H](O)[C@H]3O)c2n1 | 3.54% (inactive) | –
O=c1[nH]cnc2c1ncn2C1O[C@H](CO)[C@@H](O)[C@H]1O (stereo not given in full) | 6.52% (inactive) | –
COc1cc2nc(N3CCN(C)CC3)nc(NCCCN(C)C)c2cc1OC | -3.31% (inactive) | –
COc1cc2nc(Nc3ccccc3)nc(NC3CC3)c2cc1OC | -11.4% (inactive) | –
